Measurements as given in PubChem BioAssay (Tox21).
Inconclusive results are not listed. Calls of active or inactive are those of the source. Unless noted, the call rests on the fitted dose curve; in most records, active means well fitted curve in the direction sought with a large enough effect in the repeat runs; inconclusive means weak or mixed curves; inactive means no such curve, though single readings can be large; an effect the other way counts as inactive or inconclusive.

How the values were obtained:
[1] = qHTS assay to identify small molecule agonists of the estrogen receptor alpha (ER-alpha) signaling pathway in the presence of an antagonist - cell viability counter screen (AID 1259386);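 further: series mostly up to about 92 µM; cells exposed to compounds for 22 h at 37 °C before the viability read; nearly all actives have a fitted effect of over 30% in size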
Procedure, shortened: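 VM7Luc4E2, stripped-serum pre-culture 5 d; 24hr plating; +ICI-182,780 10.0nM final; cpds 15 conc, 22hr, 37C/5% CO2; CellTiter-Fluor added at 21hr, fluorescence 1hr later.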

[2] = target: Progesterone receptor (Homo sapiens) (UniProt P06401); assay: qHTS assay to identify small molecule agonists of the progesterone receptor (PR) signaling pathway (AID 1346784; calls by dose curve; further: nearly all actives have a fitted effect of over 30% in size)
Progesterone receptor (Homo sapiens), sequence (P06401 whole entry, looked up): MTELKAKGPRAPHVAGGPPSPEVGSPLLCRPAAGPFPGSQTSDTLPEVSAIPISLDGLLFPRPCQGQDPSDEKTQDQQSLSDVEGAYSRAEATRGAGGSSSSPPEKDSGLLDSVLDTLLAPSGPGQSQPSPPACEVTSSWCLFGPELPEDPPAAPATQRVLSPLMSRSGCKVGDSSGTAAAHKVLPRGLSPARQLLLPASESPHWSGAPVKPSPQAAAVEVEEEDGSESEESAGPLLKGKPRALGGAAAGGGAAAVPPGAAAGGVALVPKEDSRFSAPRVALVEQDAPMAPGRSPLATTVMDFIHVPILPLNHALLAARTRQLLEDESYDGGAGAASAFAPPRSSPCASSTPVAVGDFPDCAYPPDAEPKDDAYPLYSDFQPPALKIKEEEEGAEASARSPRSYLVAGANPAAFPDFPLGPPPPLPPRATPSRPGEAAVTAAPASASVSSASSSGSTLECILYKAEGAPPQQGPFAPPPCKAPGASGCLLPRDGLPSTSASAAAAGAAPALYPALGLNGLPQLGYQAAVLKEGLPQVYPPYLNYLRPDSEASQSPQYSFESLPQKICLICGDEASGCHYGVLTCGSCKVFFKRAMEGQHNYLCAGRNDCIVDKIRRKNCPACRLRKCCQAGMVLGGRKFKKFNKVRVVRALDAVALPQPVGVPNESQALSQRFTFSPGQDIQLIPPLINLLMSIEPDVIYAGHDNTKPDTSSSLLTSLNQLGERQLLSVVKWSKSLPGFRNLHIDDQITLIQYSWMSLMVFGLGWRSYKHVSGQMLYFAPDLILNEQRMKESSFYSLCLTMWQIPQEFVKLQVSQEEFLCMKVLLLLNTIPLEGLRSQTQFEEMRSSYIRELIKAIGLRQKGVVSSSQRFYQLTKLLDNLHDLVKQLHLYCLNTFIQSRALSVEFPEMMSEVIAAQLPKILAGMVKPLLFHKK
Procedure, shortened: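 Agonist qHTS: compounds pinned onto 3,000 PR-UAS-bla HEK 293T cells per well in charcoal-stripped serum medium, 16hr at 37C, then beta-lactamase activity measured by LiveBLAzer FRET fluorescence after 2 hours at room temperature.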

[3] = target: Progesterone receptor (Homo sapiens) (UniProt P06401); assay: qHTS assay to identify small molecule antagonists of the progesterone receptor (PR) signaling pathway (AID 1346795; active means well fitted inhibition curve with a large enough effect in the signal ratio in the repeat runs, not every such curve was filed as active; the % refers to the signal ratio)
Procedure, shortened: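 Antagonist mode with agonist R5020 at 1 nM final and 16 hr incubation at 37C. Reporter was beta-lactamase driven by UAS in HEK293T (PR-UAS-bla), 2% charcoal-stripped serum; signal from LiveBLAzer FRET substrate, 2 hr at room temperature.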

[4] = qHTS assay to identify small molecule antagonists of the progesterone receptor (PR) signaling pathway - cell viability counter screen (AID 1346798); further: series mostly up to about 92 µM; nearly all actives have a fitted effect of over 50% in size
Procedure, shortened: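 Cytotoxicity read as CellTiter-Glo luminescence (30 min, room temperature) in the same wells as the beta-lactamase readout. HEK293T PR-UAS-bla cells in charcoal-stripped 2% FBS received compound and R5020, then 16 h at 37C, 5% CO2.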

[5] = qHTS assay to identify small molecule agonists of the progesterone receptor (PR) signaling pathway - cell viability counter screen (AID 1346799; calls by dose curve; further: nearly all actives have a fitted effect of over 45% in size)
Procedure, shortened: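 Cytotoxicity measured by CellTiter-Glo luminescence (30 min, RT) in the same wells as the PR beta-lactamase agonist read. Those HEK293T cells had 16 h compound treatment at 37 C in 2% charcoal-stripped FBS medium.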

[6] = qHTS assay to identify small molecule antagonists of the TGF-beta/Smad signaling pathway - cell viability counter screen (AID 1346824); further: nearly all actives have a fitted effect of over 50% in size
Procedure, shortened: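 Cytotoxicity counter-screen run in the same wells as the beta-lactamase Smad reporter read: CellTiter-Glo luminescence after 30 min at room temperature. HEK 293T SBE-bla cells had 5 hr compound exposure at 37 C with TGF-beta1 (0.25 ng/mL stock).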

[7] = qHTS assay to identify small molecule agonists of the TGF-beta/Smad signaling pathway (AID 1346859; active means well fitted activation curve with a large enough effect in the signal ratio in the repeat runs, not every such curve was filed as active; the % refers to the signal ratio; further: series mostly up to about 77 µM)
Procedure, shortened: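 Fluorescence (ex 405 nm; em 460 and 530 nm) was read 2 h after LiveBLAzer FRET substrate at RT. The preceding compound treatment of overnight-plated SBE-bla HEK293T cells lasted 5 h at 37 C.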

[8] = target: Thyrotropin-releasing hormone receptor (Homo sapiens) (UniProt P34981); assay: qHTS assay to identify small molecule antagonists of the thyrotropin-releasing hormone receptor (TRHR) signaling pathway (AID 1346877; active means well fitted inhibition curve with a large enough effect in the repeat runs, not every such curve was filed as active; further: series mostly up to about 51 µM)
Thyrotropin-releasing hormone receptor (Homo sapiens), sequence (P34981 whole entry, looked up): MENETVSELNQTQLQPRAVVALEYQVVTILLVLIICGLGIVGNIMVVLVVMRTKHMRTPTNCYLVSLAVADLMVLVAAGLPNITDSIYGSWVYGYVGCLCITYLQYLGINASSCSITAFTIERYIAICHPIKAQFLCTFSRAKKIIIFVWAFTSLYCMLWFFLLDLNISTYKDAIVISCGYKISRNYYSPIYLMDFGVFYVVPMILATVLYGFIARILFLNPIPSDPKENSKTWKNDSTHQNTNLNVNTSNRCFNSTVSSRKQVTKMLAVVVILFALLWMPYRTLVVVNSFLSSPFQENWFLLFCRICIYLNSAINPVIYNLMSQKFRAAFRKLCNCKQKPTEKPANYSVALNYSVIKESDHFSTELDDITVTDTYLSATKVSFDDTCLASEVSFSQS
Procedure, shortened: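 Intracellular calcium fluorescence, read kinetically every second over 3 min, reports TRH-evoked signalling in HEK293 cells carrying TRHR. Test compounds were added 5 min ahead of a 1 nM TRH challenge.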

[9] = target: Thyrotropin-releasing hormone receptor (Homo sapiens) (UniProt P34981); assay: qHTS assay to identify small molecule agonists of the thyrotropin-releasing hormone receptor (TRHR) signaling pathway (AID 1346891; calls by dose curve; further: series mostly up to about 58 µM)
Procedure, shortened: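 Agonist-mode intracellular calcium readout: kinetic fluorescence over 3 min at 1 s intervals after compound addition to TRHR-HEK293 cells (18 h seeded, 2 h dye-loaded at 37 C). Fifteen concentrations, triplicates.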

[10] = Human pregnane X receptor (PXR) small molecule agonists, qHTS cell viability counter screen (AID 1346977); further: nearly all actives have a fitted effect of over 50% in size
Procedure, shortened: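 Same-well viability read: CellTiter-Fluor added after 23 hr compound exposure, fluorescence measured 1 hr later. Cells were PXR-Luc HepG2 seeded at 2,000/well in 5% charcoal-stripped FBS medium, rested 5 hr before dosing at 37 C.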

[11] = Caspase-3/7 induction in HepG2 cells by small molecules, qHTS assay (AID 1346978); further: nearly all actives have a fitted effect of over 15% in size
Procedure, shortened: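 Caspase-3/7 induction was measured by Caspase-Glo 3/7 luminescence (30 min, room temperature) after a 17 hr compound exposure of wild-type HepG2 cells seeded at 2,000 per well and pre-incubated 5 hr.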

[12] = Caspase-3/7 induction in CHO-K1 cells by small molecules, qHTS cell viability counter screen (AID 1346979); further: nearly all actives have a fitted effect of over 35% in size
Procedure, shortened: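 Cytotoxicity counter screen: CellTiter-Fluor added to compound-treated wild-type CHO-K1 cells at 16 h (37C, 5% CO2), fluorescence measured 1 h later; same wells as caspase-3/7 measurement.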

[13] = Caspase-3/7 induction in CHO-K1 cells by small molecules, qHTS assay (AID 1346980); further: nearly all actives have a fitted effect of over 15% in size
Procedure, shortened: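 Luminescent Caspase-Glo 3/7 read (30min, room temperature) quantified apoptosis induction. Cells were wild-type CHO-K1, treated with compound for 17hr at 37 C and 5% CO2.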

[14] = Caspase-3/7 induction in HepG2 cells by small molecules, qHTS cell viability counter screen (AID 1346981); further: series mostly up to about 92 µM; nearly all actives have a fitted effect of over 30% in size
Procedure, shortened: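 HepG2, WT, 2,000 cells/well; 5 hr pre-incubation 37 C/5% CO2; compound pin-transferred from DMSO; 16 hr exposure; CellTiter-Fluor, 1 hr; fluorescence read.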

[15] = target: Nuclear receptor subfamily 1 group I member 2 (Homo sapiens) (UniProt O75469); assay: Human pregnane X receptor (PXR) small molecule agonists, qHTS assay (AID 1346982); further: nearly all actives have a fitted effect of over 35% in size
Nuclear receptor subfamily 1 group I member 2 (Homo sapiens), sequence (O75469 whole entry, looked up): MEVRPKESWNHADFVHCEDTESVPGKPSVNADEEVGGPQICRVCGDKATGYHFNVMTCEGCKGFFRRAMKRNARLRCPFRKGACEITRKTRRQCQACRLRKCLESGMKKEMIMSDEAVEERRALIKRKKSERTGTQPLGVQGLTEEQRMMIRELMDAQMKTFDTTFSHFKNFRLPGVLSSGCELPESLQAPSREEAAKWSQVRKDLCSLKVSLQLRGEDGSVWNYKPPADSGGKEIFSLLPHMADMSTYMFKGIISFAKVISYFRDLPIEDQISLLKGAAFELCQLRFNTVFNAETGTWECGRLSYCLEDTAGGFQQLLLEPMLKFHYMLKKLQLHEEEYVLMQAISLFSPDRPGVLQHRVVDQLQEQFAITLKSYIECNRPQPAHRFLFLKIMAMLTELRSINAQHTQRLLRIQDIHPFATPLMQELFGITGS
Procedure, shortened: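 Luciferase signal from ONE-Glo (30 min, room temperature) measured activation of hPXR-driven CYP3A4 reporter expression in PXR-Luc HepG2 cells treated with compounds for 24 hr at 37 C.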

[16] = target: Acetylcholinesterase (Homo sapiens) (UniProt P22303); assay: Acetylcholinesterase (AChE) small molecule antagonists: colormetric cell-based qHTS assay (AID 1347395; calls by dose curve; further: nearly all actives have a fitted effect of over 30% in size)
Acetylcholinesterase (Homo sapiens), sequence (P22303 whole entry, looked up): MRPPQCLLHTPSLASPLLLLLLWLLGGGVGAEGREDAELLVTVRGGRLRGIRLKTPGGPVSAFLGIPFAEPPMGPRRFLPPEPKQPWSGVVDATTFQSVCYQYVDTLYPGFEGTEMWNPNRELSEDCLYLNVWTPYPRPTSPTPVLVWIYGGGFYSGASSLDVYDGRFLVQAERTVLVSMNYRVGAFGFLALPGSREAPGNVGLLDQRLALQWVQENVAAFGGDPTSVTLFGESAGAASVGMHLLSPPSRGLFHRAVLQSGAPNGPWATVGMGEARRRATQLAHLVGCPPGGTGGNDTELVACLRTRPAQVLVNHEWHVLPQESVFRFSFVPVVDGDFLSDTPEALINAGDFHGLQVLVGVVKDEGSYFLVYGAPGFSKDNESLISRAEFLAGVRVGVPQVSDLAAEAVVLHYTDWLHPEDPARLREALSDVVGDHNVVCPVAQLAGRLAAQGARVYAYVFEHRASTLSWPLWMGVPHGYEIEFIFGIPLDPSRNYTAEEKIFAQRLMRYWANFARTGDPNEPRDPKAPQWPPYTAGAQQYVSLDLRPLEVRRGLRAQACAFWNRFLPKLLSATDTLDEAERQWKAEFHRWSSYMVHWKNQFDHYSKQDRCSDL
Procedure, shortened: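 Colorimetric readout: DTNB quantifies thiocholine from acetylthiocholine hydrolysed by endogenous AChE of SH-SY5Y cells (2,000/well, plated overnight). Compound pretreatment 30 min, substrate incubation 90 min, both 37 C.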

[17] = qHTS assay to identify small molecule agonists of the TGF-beta/Smad signaling pathway - cell viability counter screen (AID 1346829); further: top concentration of the series differs between compounds; nearly all actives have a fitted effect of over 45% in size
Procedure, shortened: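 Luminescence from CellTiter-Glo, read after a 30 min room-temperature incubation, gives cell viability of SBE-bla HEK 293T cells treated 5 hr with compounds at 37 C.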

Measured: Potency

C#CC1(O)CCCCC1
not listed: [17]
inactive: all other assays above

O=C(O)CCCCCCNC1c2ccccc2CCc2ccccc21
not listed: [7] | [8] | [9] | [12]
inactive: all other assays above

CCCCc1ccccc1
not listed: [7] | [8] | [9]
inactive: all other assays above

C#CCO
inactive: all assays above

O=C(O)[C@H](O)[C@@H](O)C(=O)O
not listed: [12] | [15]
inactive: all other assays above

CCOC(=O)Cc1ccccc1
not listed: [8]
inactive: all other assays above

CC(=O)C(Cl)C(=O)N(C)C (stereo not drawn)
not listed: [12] | [15]
inactive: all other assays above

C=CCBr
inactive: all assays above
